High-throughput results deposited in PubChem BioAssay by several laboratories.
proKLK7 act: activators of human kallikrein-7 zymogen. purified proKLK7, EDANS-DABCYL substrate fluorescence; 100% is mature enzyme control, 0% vehicle. 370,000 compounds, 0.9% hits. P49862. activation, % at 7 µM;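 active means activation above the mean of all tested compounds plus 3 SD, computed per campaign excluding outliers beyond control limits, cut at about 13% in these data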
FAS-TE inh: blocks the thioesterase domain of human fatty acid synthase; 360,000 compounds, 0.67% hits; AID 602261; recombinant FAS-TE, OMFH fluorogenic substrate, fluorescence endpoint; inhibition, % at 15 µM; P49327;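 active means compounds whose normalised, plate-corrected inhibition of enzyme fluorescence in the single-dose primary screen is 50% or more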
ADAM17 inh: inhibitors of human ADAM17 | AID 720648 | recombinant ADAM17, EDANS/DABCYL FRET peptide cleavage | 370,000 compounds, 0.83% hits | inhibition, % at 6.95 µM;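 active means inhibition above the mean of compounds lying between control limits plus 3 SD, set per campaign, cut at about 8.5% in these data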
NR3A LBD binder: modulates the human NR3A ligand-binding domain; NR3A LBD differential scanning fluorimetry, Tm shift; 0% = protein alone, 100% = glycine-bound protein; Tm shift relative to glycine control, % at 25 µM; 340,000 compounds, 2.5% hits; AID 1259313;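 active means melting temperature shift of at least 10% of the positive control shift, at one fixed dose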
ADAM10 inh: inhibitors of human ADAM10; O14672; recombinant ADAM10, EDANS/DABCYL FRET peptide cleavage, 3 h; inhibition, % at 7 µM; 370,000 compounds, 0.62% hits; AID 720582;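 active means inhibition above a per-campaign cutoff equal to the mean of compounds falling between control-based bounds plus 3 SD, cut at about 20% in these data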
Target sequence (O14672 214-748 limits assumed): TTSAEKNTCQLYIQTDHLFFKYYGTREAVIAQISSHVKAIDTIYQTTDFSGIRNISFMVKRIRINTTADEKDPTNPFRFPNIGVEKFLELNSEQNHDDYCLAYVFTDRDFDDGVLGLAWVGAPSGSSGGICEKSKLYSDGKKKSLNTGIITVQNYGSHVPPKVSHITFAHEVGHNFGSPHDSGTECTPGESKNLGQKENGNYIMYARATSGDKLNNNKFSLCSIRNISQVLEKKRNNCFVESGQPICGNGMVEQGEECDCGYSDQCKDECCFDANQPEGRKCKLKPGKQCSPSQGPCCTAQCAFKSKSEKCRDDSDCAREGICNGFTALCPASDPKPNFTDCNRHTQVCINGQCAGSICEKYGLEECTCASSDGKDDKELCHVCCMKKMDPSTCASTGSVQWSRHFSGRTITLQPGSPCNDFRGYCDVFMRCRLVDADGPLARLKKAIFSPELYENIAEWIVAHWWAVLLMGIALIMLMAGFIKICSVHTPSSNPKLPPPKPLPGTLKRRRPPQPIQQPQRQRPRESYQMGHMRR
Large screens that a line does not name were inactive. The list is not random: actives were taken first. Their share in the collection is about 4.6%.

COC(=O)[C@]1(Cc2ccccc2)N[C@H](c2ccc(-c3ccc4c(c3)OCO4)cc2)[C@@H]2C(=O)N(C)C(=O)[C@@H]21	FAS-TE inh 86
Cc1cccnc1Nc1nc(-c2ccc(O)c(O)c2)cs1	NR3A LBD binder 27.8
Cc1ccc(NC(=O)CC2C(=O)N(Cc3ccccc3)C(=S)N2NC(=O)c2ccccc2)c(C)c1 (centres undefined)	NR3A LBD binder 11
O=C(CNc1cccc(S(=O)(=O)N2CCCC2)c1)Nc1ccc(C(F)(F)F)cc1	none
CCOc1cc(/C=N/N=C(/N)c2nonc2N)cc(Br)c1OCc1ccc(Cl)cc1	none
COc1cc(/C=N/NC(=O)c2nnn(-c3nonc3N)c2C(C)C)ccc1OCc1ccc(F)cc1	NR3A LBD binder 31
NC(=O)C1CCN(c2nc(-c3ccc4c(c3)CCO4)cs2)CC1	none (no result: proKLK7 act, FAS-TE inh, NR3A LBD binder)
Cc1cc(F)ccc1S(=O)(=O)Nc1ccccc1C(=O)Nc1ccccc1-c1nc2ccccc2[nH]1	NR3A LBD binder 18 (no result: proKLK7 act, ADAM17 inh, ADAM10 inh)
CCCC(=O)OC12CCCN(C1)/C(=C/c1cccc(OC)c1)C2 (centres undefined)	none (no result: FAS-TE inh, NR3A LBD binder)
CC(=O)Nc1sc(N/N=C\c2ccc(O)cc2)nc1-c1cccs1	none
Cc1ccc(C(=O)/C=C/Nc2cccc(O)c2)cc1	NR3A LBD binder 10
Clc1cccc(Nc2nc(-c3cccnc3)cs2)c1	NR3A LBD binder 26.7
COC(=O)c1ccc(Cn2ccc3ccc(-c4ccc5ccn(C(=O)c6ccccc6C)c5c4)cc32)cc1	none (no result: FAS-TE inh, NR3A LBD binder)
CCOC(=O)C1=C(c2ccccc2)NC(=S)NC1c1cccc([N+](=O)[O-])c1 (centres undefined)	NR3A LBD binder 14
CCCCOCCCNC(=O)C[C@H]1C[C@@]2(C(=O)OC)C(=C[C@H](C3CCCC3)O[C@@H]2C)N(Cc2cccc3ccccc23)C1=O	none (no result: FAS-TE inh, NR3A LBD binder)
CCCNC(=O)COC(=O)c1cc(C)nc2ccccc12	none
Cc1c(/C=N/NC(=O)c2ccc(O)cc2)c2ccccn2c1C(=O)c1ccc(F)cc1	NR3A LBD binder 18
Cc1ccc(C(=O)/C=C/Nc2ccc3c(c2)OCO3)cc1	NR3A LBD binder 17
CCOC(=O)C1=C(C)N=c2s/c(=C\c3ccc(C(=O)O)cc3)c(=O)n2C1c1ccc(OC)cc1OC (centres undefined)	NR3A LBD binder 429
COC(=O)C1CN(Cc2cn(Cc3ccc(F)cc3)nn2)CCS(=O)(=O)N1Cc1ccc(C)cc1 (centres undefined)	none (no result: FAS-TE inh, NR3A LBD binder)
CNc1nc(N/N=C/c2ccc([N+](=O)[O-])cc2)nc(Nc2ccccc2)n1	NR3A LBD binder 30
COC(=O)[C@]12C[C@H](CC(=O)NCC3CCCCC3)C(=O)N(Cc3ccccc3)C1=C[C@H](COCc1ccccc1)O[C@@H]2C	none (no result: FAS-TE inh, NR3A LBD binder)
COc1ccc(OCCCC(=O)Nc2cccc([N+](=O)[O-])c2)cc1	NR3A LBD binder 16
Cc1n[nH]c(C)c1S(=O)(=O)N1CCOCC1	NR3A LBD binder 14
CSc1ccc(S(=O)(=O)Nc2ccc(S(=O)(=O)Nc3ccc(C)cc3)cc2)cc1	NR3A LBD binder 25
O=C(Nc1cccc(-c2csc(Nc3ccccc3)n2)c1)c1ccccc1	NR3A LBD binder 11
Cc1ccc2nc(-c3ccc(N)cc3)sc2c1	none
Cc1ccc(S(=O)(=O)N/N=C/c2cc([N+](=O)[O-])ccc2O)cc1[N+](=O)[O-]	NR3A LBD binder 21
NC(=O)c1ccccc1NS(=O)(=O)c1cccs1	none
O=S(=O)(Nc1ccc(-c2ccc3nncn3n2)cc1)c1ccccc1F	none
FCCCOc1ccc(-c2ccnc3ncnn23)cc1	none
O=C(Nc1ccc([N+](=O)[O-])cc1)Nc1ccc(OC(F)F)c(Cl)c1	NR3A LBD binder 15
COc1ccccc1N(C)S(=O)(=O)c1ccc(Cl)c(C(=O)NNC(=O)c2ccccc2O)c1	none
COc1ccc(/C=N/NS(=O)(=O)c2ccccc2)cc1OC(=O)c1ccc(C)cc1	NR3A LBD binder 19
CNC(=S)Nc1ccc(-c2nc3ccc(C)cc3s2)cc1	NR3A LBD binder 28.3
Cc1cc(Cl)ccc1OCC(=O)NCCC(=O)O	none
Cc1cccc(CCNC(=O)c2ccc(Sc3ccccc3Cl)c([N+](=O)[O-])c2)c1	none (no result: FAS-TE inh, NR3A LBD binder)
CCOC(=O)[C@@]12CCCC=C1N(CCc1ccc(Cl)cc1)C(=O)[C@H]2CC(=O)NCc1cccc(C(F)(F)F)c1	none (no result: FAS-TE inh, NR3A LBD binder)
N#Cc1c(Cl)nsc1NC(=O)c1ccccc1	NR3A LBD binder 11
O=C(NNc1c2ccccc2nc2ccccc12)c1ccccc1O	NR3A LBD binder 18
CCCC(=O)OC12CCCN(C1)/C(=C/c1cccc(Cl)c1)C2 (centres undefined)	none (no result: FAS-TE inh, NR3A LBD binder)
O=C(COc1c(F)c(F)c(C(F)(F)F)c(F)c1F)Nc1ccc(N2CCOCC2)c(Cl)c1	NR3A LBD binder 11
CCOC(=O)CNC(=O)CSc1nnc(-c2ccc(C(C)(C)C)cc2)n1-c1ccc(Cl)cc1	none (no result: FAS-TE inh, NR3A LBD binder)
CC1(C(=O)Nc2cccc(C(F)(F)F)c2)Cc2c(-c3cccc(C(F)(F)F)c3)ccnc2O1 (centres undefined)	none (no result: NR3A LBD binder)
Cc1cccc(Nc2nc(-c3ccc(O)c(O)c3)cs2)n1	NR3A LBD binder 38.9
CCC(CC)C(=O)Nc1cc([N+](=O)[O-])ccc1Cl	none
CCCCN1CCN(C(=O)C2CCN(S(=O)(=O)c3ccc4[nH]c(=O)oc4c3)CC2)CC1	none (no result: FAS-TE inh, NR3A LBD binder)
NS(=O)(=O)c1ccc(NC(=O)c2cc(-c3cc(Cl)ccc3O)n[nH]2)cc1	NR3A LBD binder 34
ON=C1c2ccccc2-c2ccc(F)cc21	none
CCC(=O)N(c1ccccc1)C1CCN(C(=O)C(Cc2ccccc2)NC(C)=O)CC1 (centres undefined)	none (no result: FAS-TE inh, NR3A LBD binder)
COc1cc(C2c3c([nH]c(=O)[nH]c3=O)Nc3ccc4ccccc4c32)ccc1O (centres undefined)	NR3A LBD binder 27
O=[N+]([O-])c1ccc(Nc2ccccc2F)nc1	NR3A LBD binder 27
Oc1ccc(C[C@H]2CNC(=S)N2CC2CCCN2C[C@H](Cc2ccc(O)cc2)N2C[C@H](Cc3ccc(O)cc3)N(CC3CCCCC3)C2=S)cc1 (some centres undefined)	NR3A LBD binder 19, ADAM10 inh 22
Cc1cccc(C(=O)Nc2c(-c3ccc(C(F)(F)F)cc3)nc3ncccn23)c1	none (no result: FAS-TE inh, NR3A LBD binder)
O=[N+]([O-])c1cccc(-c2ccc(/C=N/NC(=S)Nc3cccc(F)c3)o2)c1	NR3A LBD binder 28
O=C(COC(=O)CCc1c[nH]c2ccccc12)Nc1ccc([N+](=O)[O-])cc1	NR3A LBD binder 35
Cc1cc(O)c(-c2cc(C(=O)NCc3ccc4c(c3)OCO4)[nH]n2)cc1C	none
C=CCCC(=O)N[C@H]1CC[C@@]23CCCN2C(=O)CCC[C@H]3[C@H]1C	none (no result: proKLK7 act, FAS-TE inh, NR3A LBD binder)
COc1ccc(C(=O)OCCCN(C)C2CN(Cc3cn(Cc4ccccc4Cl)nn3)S(=O)(=O)C2)cc1OC (centres undefined)	none (no result: FAS-TE inh, NR3A LBD binder)
COc1cc(/C=N/N=C(/N)c2nonc2N)cc(Br)c1OCc1ccccc1C	NR3A LBD binder 15
COCCCNC(=O)C[C@H]1C(=O)N(Cc2ccc(OC)cc2)C2=CCCCC[C@@]21C(=O)OC	none (no result: FAS-TE inh, NR3A LBD binder)
O=C(Nc1sc2c(c1C(=O)NCCCO)CCCC2)c1ccccc1	none
Cc1ccc(C(=O)Nc2ccc(S(=O)(=O)N3CCOCC3)cc2)cc1Br	NR3A LBD binder 34
